Compounds with a hit are over-represented: about 2.2% of the library has one in this group of screens.
rTrxR1 inhibitor: blocks rat thioredoxin reductase 1; recombinant rTrxR1, NADPH fluorescence consumption, selenite substrate; Potency, µM (titrated, usually from 114 µM), for inactives: at the top dose activity change, negative = inhibition, hits mostly inhibitors; 390,000 compounds, 1% hits; AID 588453; O89049; also: potency is read from the fitted curve at half-maximal effect; % is scaled to controls: 0 for no effect and ±100 for the full control effect; nearly all actives have a fitted effect of over 65% in size
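Rat TrxR1 (90 nM in the dispensed reagent) was pre-reduced with 400 uM NADPH for 5 min at room temperature, then incubated with compound for 15 min. After 400 uM selenite was added, NADPH fluorescence (Ex 340/Em 450 nm) was followed for 8 min.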
mIDH1 inhibitor: human IDH1 R132H inhibition | 390,000 compounds, 0.093% hits | IDH1-R132H enzyme, NADPH consumption, diaphorase/resazurin fluorescence | O75874 | Potency, µM (doses to about 76.6 µM), without a hit: at the highest dose activity change, negative = inhibition, hits mostly inhibitors; also: potency is read from the fitted curve at half-maximal effect; % is scaled to controls: 0 for no effect and ±100 for the full control effect; nearly all actives have a fitted effect of over 65% in size
Target sequence (O75874 whole entry R132H, stated change not applied): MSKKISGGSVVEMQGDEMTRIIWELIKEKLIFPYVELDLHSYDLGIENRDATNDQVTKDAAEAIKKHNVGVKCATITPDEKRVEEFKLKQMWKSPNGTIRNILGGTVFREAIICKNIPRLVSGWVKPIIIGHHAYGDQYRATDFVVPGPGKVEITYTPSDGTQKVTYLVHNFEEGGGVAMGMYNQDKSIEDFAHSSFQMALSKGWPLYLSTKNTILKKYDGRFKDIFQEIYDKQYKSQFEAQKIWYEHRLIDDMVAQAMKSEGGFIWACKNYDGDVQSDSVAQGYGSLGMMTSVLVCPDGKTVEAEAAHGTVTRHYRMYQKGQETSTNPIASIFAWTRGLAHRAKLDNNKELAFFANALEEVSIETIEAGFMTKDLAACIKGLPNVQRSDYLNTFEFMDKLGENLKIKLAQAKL
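IDH1-R132H (0.5 ug/mL dispensed) in pH 7.5 Tris buffer was preincubated 30 min with compound, then given a substrate mix of 0.016 mM NADPH and 2 mM alpha-KG for 80 min at room temperature; remaining NADPH was read by diaphorase/resazurin fluorescence.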
TrxR1 substrate: rat thioredoxin reductase 1 substrate activity | O89049 | purified TrxR1 substrate turnover, NADPH consumption readout | Potency, µM (doses to about 114 µM), without a hit: at the top dose activity change, negative = substrate turnover | 390,000 compounds, 0.01% hits; also: potency is read from the fitted curve at half-maximal effect; % is scaled to controls: 0 for no effect and ±100 for the full control effect; nearly all actives have a fitted effect of over 50% in size
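Rat TrxR1, dispensed at 90 nM, was prereduced with 400 uM NADPH (final) for 5 min at ~22 deg C, then incubated with compound 15 min before 400 uM selenite. A first-read NADPH fluorescence drop versus no-compound background flagged substrates.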
Giardia killer: Giardia lamblia killing; 340,000 compounds, 0.15% hits; activity change, % at 7.66 µM, hits read low; Giardia lamblia trophozoite viability; in the data active = activity change below about -80%; inconclusive = between about -30% and that limit;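 also: parasites exposed to compound for two days anaerobically before the ATP read; % is scaled to controls: 0 for no effect and ±100 for the full control effect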
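Luminescence from cellular ATP indicates surviving trophozoites (100 cells/well) following 48 hrs anaerobic compound treatment at 37 deg C; signal develops 15-30 min at room temperature.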
BRCA1 expr up: activators of BRCA1 expression; MCF7-BRCA1-FFLuc reporter, luminescence, 48 h; response scale: scaled: vehicle 0%, 10 µM genistein 100%; 380,000 compounds, 1.1% hits; Potency, µM (top dose mostly 46.1 µM), inactives show top-dose activation, hits mostly activators; AID 624202; also: potency is read from the fitted curve at half-maximal effect; nearly all actives have a fitted effect of over 80% in size
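Quantitative HTS in MCF7 cells stably reporting BRCA1 expression via firefly luciferase. Compound treatment lasts 48 h at 37 °C in phenol-red free MEM. Activation is expressed relative to genistein at 10 microM and DMSO.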
IL-2 act: activates IL-2 in a cell-based reporter assay; IL-2 activation reporter assay, cell-based qHTS; stimulated with anti-CD3/CD4/CD28 beads; in transgenic mouse T cells; activation, % (series mostly up to about 46 µM); 360,000 compounds, 0.065% hits; in the data active = activation above about 50%; inconclusive = mostly about 30% to 49%; also: 0% is about no effect
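Using fluorescent plate cytometry, EGFP and DsRed are detected in transgenic mouse T cells stimulated 18 h at 37 degrees C with antibody-coated beads after 60 min compound pretreatment.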
* marks the source's active call; other numbers are inactive results; u = inconclusive; x = no result shown; [ ] = dose if it differs, or a comment. Unless noted, calls follow the shape of the dose curve; as a rule, active = well fitted curve in the direction sought with a large enough effect; inconclusive = small, poorly fitted or top-dose-only effect, or another doubt; inactive = no such curve, though single readings can be large; an effect the other way counts as inactive or inconclusive.

SMILES	rTrxR1 inhibitor	mIDH1 inhibitor	TrxR1 substrate	Giardia killer	BRCA1 expr up	IL-2 act
Cc1cc(C=C2C(=O)N(C)C(=S)N(C)C2=O)c(C)n1-c1ccncc1	u	3%	3%	-5	-16%	1
CC(=O)Nc1ccc(C(=O)OCC(=O)Nc2ccc(Cl)cc2C(=O)c2ccccc2)cc1	2%	u	-6%	-6	-29%	-5
NCC(=O)c1ccc(Cl)c(Cl)c1	19%	x	3%	x	x	x
O=C1NC(=O)N(c2ccccc2)C(=O)/C1=C/c1coc2ccc(O)cc2c1=O	22µM*	6%	-2%	-25	-36%	-1
O=C(O)c1cc[c]([Hg][Cl])cc1	0.35µM*	7%	12%[57.1 µM]	-4	-47%	-1
CC(=O)NCC(N)C(=O)c1ccc(Cl)c(Cl)c1 (stereo not given)	11%	x	9%	x	0%	x
Cc1ccc(NC(=O)COC(=O)/C=C/c2ccco2)cc1S(=O)(=O)N(C)C	40µM*	4%	-3%	-11	-8%	0
Cn1c(O)c(/C=C2\C=Nc3ccccc32)c(=O)n(C)c1=O	-8%	-3%	0%	-9	-32%	0
Cc1cc(/C=C/c2cccc3sc(C)[n+](CCCCI)c23)ccc1N(CCCl)CCCl	16µM*	x	-9%	x	-31%	x
CC1Cc2ccccc2CN1 (stereo not given)	34%	x	7%	x	x	x
CC(Cc1ccccc1)NC(=O)/C=C/c1ccc(Cl)cc1 (stereo not given)	-2%	6%	-7%	-14	65%	87*
NCC(=O)c1ccc2ccccc2c1	18%[0.0914 µM]	x	48%	x	5%	x
COc1ccc(CCN2CCCC(CN(C)C(=O)c3cc(C)oc3C)C2)cc1 (stereo not given)	7%	0%	1%	16	7.9µM*	-1
Cc1cc(/C=C2/C(=O)NC(=O)N(c3ccc(Br)cc3)C2=O)c(C)n1C	7%[57.1 µM]	-1%	5%[57.1 µM]	6	-21%	10
O=P1(Oc2ccccc2)CC=CC(COCc2ccccc2)O1 (stereo not given)	14%	x	-3%	9	x	x
CC(c1nccs1)N(C)C(=O)c1cn(Cc2cccc3ccccc23)nn1 (stereo not given)	2%	-8%	-6%	-5	u	0
COc1ccccc1N1C(=O)NC(=O)/C(=C/c2ccc([N+](=O)[O-])s2)C1=O	u	6%	-9%	-12	-12%	0
COc1ccc(-c2nc3ccccc3c(=O)o2)cc1	31%	8%	23%	-16	14µM*	-2
Nc1c(Br)cc2c3c(cccc13)-c1ccccc1-2	11%[57.1 µM]	7%	-16%	6	-35%	82*
S=C(S)N1CCCC1	0%[57.1 µM]	-7%	3%[57.1 µM]	22	-1%	-1
CN(N=O)c1ccc(O)c(O)c1	0.95µM*	x	-6%[57.1 µM]	x	x	x
O=C(CI)c1ccc(Cl)cc1	-5%	x	7%	x	16%	x
CCN(CC)c1ccc(/C=C2/C(=O)NC(=O)N(Cc3ccco3)C2=O)cc1	35µM*	-2%	-7%	-20	23%	6
COc1ccc(-n2c(-c3ccc(C)cc3)nc3ccccc3c2=O)cc1	3%[57.1 µM]	4%	-5%	2	25%	-1
Cc1ccccc1-n1c(O)c(C(c2ccncc2)c2c(O)n(-c3ccccc3C)c(=O)[nH]c2=O)c(=O)[nH]c1=O	14µM*	5%	5%[57.1 µM]	-2	1%	-2
SMILES	rTrxR1 inhibitor	mIDH1 inhibitor	TrxR1 substrate	Giardia killer	BRCA1 expr up	IL-2 act
CSc1cccc(CNC(=O)C2CCC(=O)N(Cc3cccc(C(F)(F)F)c3)C2)c1 (stereo not given)	21%	2%	-2%	16	u	-1
Cc1cc(C)cc(OCCOc2cccc(C=C3C(=O)NC(=O)NC3=O)c2)c1	11µM*	-1%	1%	-22	86%	0
O=C(NCc1ccccc1)c1cccc(Nc2nc3ccccc3n3nnnc23)c1	134%	1%	126%	x	x	x
O=[N+]([O-])c1ccccc1CCl	45µM*	17%	9%	-29	-12%	-1
CCC(CO)NC(=O)[C@@H]1C=C2c3cccc4[nH]cc(c34)C[C@H]2N(C)C1 (stereo not given in full)	29%	x	x	x	x	x
COc1c(C=C2C(=O)NC(=O)NC2=O)c(CCN(C)C(=O)c2ccccc2)cc2c1OCO2	18µM*	19%	-1%	-8	-35%	0
O=C1NC(=O)N(c2ccccc2)C(=O)/C1=C\c1ccccc1[N+](=O)[O-]	u	8%	9%[57.1 µM]	16	9%	-4
CCn1nc(/C=C/c2ccccc2)nc2c(=O)n(C)c(=O)nc1-2	u	22%	16µM*	-94*	-92%	-1
COc1ccc(CN(C)S(=O)(=O)c2nnc(NC(=O)c3ccccc3Br)s2)cc1	7%	23%	4%	-21	1%	1
COc1cccc(N2C(=O)NC(=O)/C(=C/c3ccc4c(c3)Cc3ccccc3-4)C2=O)c1	14µM*	-5%	14%	3	u	-1
Nc1ccc2c(c1)Cc1cc([N+](=O)[O-])ccc1-2	14%[57.1 µM]	4%	5%[57.1 µM]	-9	10µM*	-5
c1ccc2c(c1)-c1cccc3cccc-2c13	37%	11%	40%[57.1 µM]	-12	15%	-1
c1ccc(CCNCc2ccccc2)cc1	-9%	0%	-7%	5	17%	0
COc1ccc(N2C(=O)CS(=O)C(c3ccccc3)C2=O)cc1 (stereo not given)	50µM*	8%	3%	19	-6%	3
COc1ccc(OCC#CCN2CCNCC2)cc1	-30%	0%	-10%	34	43%	0
CCCCn1c(O)c(/C=C2\C=Nc3ccccc32)c(=O)[nH]c1=O	u	-1%	-10%	0	-18%	0
COc1cc(/C=C2/C(=O)NC(=O)N(c3ccccc3)C2=O)ccc1O	45µM*	3%	-20%	-3	-23%	2
CCNC(=O)O/N=C(\C)c1sc(-c2ccc(Cl)cc2)nc1C	14%[57.1 µM]	2%	-6%	21	u	-1
O=C1/C(=C/c2ccc(N(CCCl)CCCl)cc2)Cc2ccccc21	2%	x	-1%	x	x	x
CC(C)N1C(=O)/C(=C/C=C/c2ccco2)C(=O)N(Cc2ccco2)C1=O	-66%	-1%	-15%	26	-1%	2
